According to PubChem BioAssay AID743335 (Broad Institute, 2014):
Values without a mark were called inactive.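 How the source made its calls: active means cell killing, with a fitted half-maximal concentration at or below twice the top valid dose tested; inconclusive means flat curve with moderate signal loss, or a poor fit; inactive means effect in the rising direction, plus the rest.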

Assay: HEK293T cytotoxicity, dose response, cytotoxicity control, cell-based, ATP luminescence, dry powder, set 11 (AID 743335)
Details: HEK293T viability, ATP luminescence (CellTiter-Glo), 72 h; series mostly up to 15 µM; activity change, negative = cytotoxicity: at the top concentration

Structure (SMILES) | activity change, negative = cytotoxicity [%]
Cc1cnc(NC(=O)c2cc(S(=O)(=O)N3CCCCC3)ccc2N2CCCC2)s1 | 2.61
Cc1cnc(NC(=O)c2cc(S(=O)(=O)N(C)C)ccc2C2CCCC2)s1 | -12.9
COc1ccc2sc(NC(=O)c3cc(S(=O)(=O)N(C)C)ccc3N3CCCC3)nc2c1 | 4.68
CN(C)S(=O)(=O)c1ccc(N2CCCC2)c(C(=O)Nc2nc3ccccc3s2)c1 | -6.3
CN(C)S(=O)(=O)c1ccc(N2CCCC2)c(C(=O)Nc2cccc(F)c2)c1 | -17.6
CN(C)CCCN(Cc1cc2ccccc2[nH]c1=O)C(=O)Nc1ccccc1 | -18.9
CN(C)CCCN(Cc1cc2ccccc2[nH]c1=O)C(=O)NCc1ccccc1 | -7.88
COc1cccc2sc(NC(=O)c3cc(S(=O)(=O)N(C)C)ccc3N3CCCC3)nc12 | -2.09
Cc1cnc(NC(=O)c2cc(S(=O)(=O)N(C)C)ccc2N2CCC2)s1 | 0.864
Cc1csc(NC(=O)c2cc(S(=O)(=O)N(C)C)ccc2N2CCCC2)n1 | -9.89
CCN(CC)c1ccc(S(=O)(=O)N(C)C)cc1C(=O)Nc1ncc(C)s1 | -14.2
Cc1cnc(NC(=O)c2cc(S(=O)(=O)N3CCOCC3)ccc2N2CCCC2)s1 | -2.27
Cc1cnc(NC(=O)c2cc(S(=O)(=O)N3CCCC3)ccc2N2CCCC2)s1 | -2.37
Cc1cnc(NC(=O)c2cc(S(=O)(=O)N(C)C)ccc2N(C)C)s1 | -17.5
CN(C)S(=O)(=O)c1ccc(N2CCCC2)c(C(=O)Nc2nccs2)c1 | 0.72
CN(C)S(=O)(=O)c1ccc(N2CCCC2)c(C(=O)Nc2ccccc2)c1 | -12.8
